# IL1B secr inh – qHTS for Inhibitors of Inflammasome Signaling: IL-1-beta AlphaLISA Primary Screen; 360,000 tested, 4.7% active; activity change, % at 57.5 µM; AID 743279, 2014; THP-1 LPS/ATP IL-1B secretion, AlphaLISA, 16 h; hits give low values; in the data active = activity change below about -50%; inconclusive = mostly about -30% to -49%
#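 THP-1 cells pretreated 1 hr with compounds (up to 57.5 uM final), then stimulated with LPS (250 ng/mL final) plus ATP (1.25 mM final); secreted IL-1B measured by AlphaLISA after 16 hr, decreased signal indicating inhibition.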
# HT1080-NT tox – qHTS for induction of synthetic lethality in tumor cells producing 2HG: qHTS for the HT-1080-NT fibrosarcoma cell line; HT-1080-NT fibrosarcoma viability, CellTiter-Glo ATP luminescence, 48 h; Potency, µM (highest dose often 46.1 µM), most hits filed as cytotoxic; 360,000 tested, 1.6% active;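 also: NT is the 2HG producing partner of a matched IDH1 knockdown line; nearly all actives have a fitted effect of over 55% in size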
#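 A 48-hour cytotoxicity screen used HT-1080-NT cells plated 2 hours before compound delivery. ATP-based CellTiter-Glo luminescence measured viability, normalized to DMSO and no-cell controls.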
# TDP1 cell CPT – qHTS for Inhibitors of human tyrosyl-DNA phosphodiesterase 1 (TDP1): qHTS in cells in presence of CPT | Potency, µM (highest dose often 46.2 µM), actives largely listed as inhibitors | 420,000 tested, 12% active | chicken DT40 Tdp1-/-;hTDP1 cells + 20 nM CPT, ATP luminescence, 48 h | AID 686979, 2013; also: nearly all actives have a fitted effect of over 55% in size
#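 Chicken DT40 Tdp1-/- cells stably complemented with human TDP1 were seeded at 400 cells/well in medium containing 20 nM camptothecin, exposed to pin-transferred compounds, and grown at 37 °C for at least 48 hr. Viability was read as ATP luminescence.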
# HT1080 IDH1KD tx – qHTS for induction of synthetic lethality in tumor cells producing 2HG: qHTS for the HT-1080-IDH1KD cell line. AID 686971, 2013. 360,000 tested, 2% active. HT-1080 IDH1 knockdown viability, ATP luminescence, 48 h. Potency, µM (titrated, usually from 46.1 µM), actives largely listed as cytotoxic
#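 % activity derives from luminescence (CellTiter-Glo), normalised to DMSO and no-cell wells. HT-1080-IDH1KD cells, 750/well, had 48 h compound exposure at 37 °C.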
# TDP1 cell noCPT – qHTS for Inhibitors of human tyrosyl-DNA phosphodiesterase 1 (TDP1): qHTS in cells in absence of CPT; 420,000 tested, 15% active; Potency, µM (titrated, usually from 46.2 µM), usual class: inhibitors; DT40 Tdp1-/- hTDP1 cells, no CPT, ATP luminescence, 48 h; AID 686978, 2013; also: nearly all actives have a fitted effect of over 55% in size
#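 Camptothecin absent (DMSO only). Human TDP1-complemented DT40 knockout cells, 400 cells/well, 37 °C for minimum 48 hr; ATP measured via CellTiter-Glo, 30 min dark incubation, luminescence.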
# Numbers stand for hits; . = inactive; ? = inconclusive; / = not tested or not shown; [ ] = remark or other dose. An excerpt weighted towards active compounds, which were near 19% of everything screened. Unless noted, calls follow the shape of the dose curve; as a rule, active = well fitted curve in the direction sought with a large enough effect; inconclusive = small, poorly fitted or top-dose-only effect, or another doubt; inactive = no such curve, though single readings can be large; an effect the other way counts as inactive or inconclusive.
SMILES,IL1B secr inh,HT1080-NT tox,TDP1 cell CPT,HT1080 IDH1KD tx,TDP1 cell noCPT
NC(=O)C1CCN(C(=O)CCNS(=O)(=O)c2ccccc2F)CC1,.,.,.,.,.
COc1cc2c(cc1OC)C(c1ccccc1[N+](=O)[O-])=NCC2,.,.,5.8µM,.,2.9µM
CN(C)c1ccc(C=O)c(O)c1,/,/,.,/,.
CCOc1ccc(CCNC(=O)c2sc3ncccc3c2-n2cccc2)cc1OCC,/,/,26µM,/,?
COCCNc1nc(NCCCN2CCCC2=O)c2sc(-c3ccccc3)cc2n1,.,?,?,?,?
CCc1nnc(NC(=O)COc2ccccc2[N+](=O)[O-])s1,.,.,.,.,.
C[C@]12CCC(=O)C=C1CCC1C3CC[C@](O)(C(=O)CO)[C@@]3(C)CC3OC312 (stereo partly drawn),/,/,.[9.04 µM],/,.[9.04 µM]
COc1cccc(C(=O)NC2CCCc3c2cnn3-c2ccc(C)c(C)c2)c1OC (stereo not drawn),.,.,?,.,?
COC(=O)[C@@H]1CCCN1C(=O)c1cnn(-c2ncc3c(n2)-c2ccccc2CCC3)c1C1CC1,/,/,?,/,16µM
COc1cccc(-n2c(SCC(=O)NCCC3=CCCCC3)nc3n[nH]c(C)c3c2=N)c1,.,.,16.4µM,.,14.6µM
Cc1cccc2cc3c(N)c(C(=O)N4CCOCC4)sc3nc12,-55,?,2.1µM,?,1.6µM
N#Cc1nc(COc2ccccc2F)oc1NCCc1ccccc1,-77,.,.,.,.
Oc1c(CN2CCc3ccccc3C2)cc(Cl)c2cccnc12,.,?,5.8µM,?,5.8µM
O=C(c1ccncc1)N1N=C(C2CCCCC2)CC1(O)C(F)(F)F (stereo not drawn),.,.,2.9µM,.,4.6µM
CCN(C(=O)c1ccc(NC(C)=O)cc1)c1ccccc1,.,.,.,.,.
CC(C)(C)c1ccc(NNC(=O)C2CCC2)cc1,.,.,.,.,?
O=C(CC12CC3CC(CC(C3)C1)C2)NCC(=O)OCc1cc(=O)oc2ccc3ccccc3c12,.,.,?,.,18µM
Cc1c(N/N=C(\C#N)C(=O)c2ccc(Cl)cc2)c(=O)n(-c2ccccc2)n1C,.,?,3.7µM,2.6µM,3.7µM
CCc1cccc2c1NC(=O)C21OCCO1,.,.,.,.,.
COc1ccc(/C=C/c2nc(C#N)c(N3CCCCC3)o2)cc1OC,/,/,23µM,/,16µM
CC(C)CC1Nc2ncnc(N3CCCCC3)c2N(Cc2ccc(Br)cc2)C1=O (stereo not drawn),.,.,?,.,16µM
O=C(c1cc(Cl)ccc1F)N1CCCC(Nc2ccc3c(c2)OCCO3)C1 (stereo not drawn),.,.,?,.,?
Cc1ccc(-n2cc(-c3ccccc3)c3c(N4CCOCC4)ncnc32)cc1,?,?,.,?,?
COc1cc(NC(=O)c2nccnc2C(=O)O)cc(OC)c1,.,.,.,.,.
N#CC1=C(N)N(c2ccc(F)cc2)C2=C(C1c1ccc(O)cc1)S(=O)(=O)CC2 (stereo not drawn),.,.,20.6µM,.,?
SMILES,IL1B secr inh,HT1080-NT tox,TDP1 cell CPT,HT1080 IDH1KD tx,TDP1 cell noCPT
CC(=O)c1ccc(N2CCN(C(=O)Nc3cccc(F)c3)CC2)cc1,.,.,20.6µM,.,?
CCCCN(CC)CCNC(=O)c1cc2cc3ccc(Cl)cc3nc2o1,/,.,16.4µM,.,?
O=C(Cn1nc(C(=O)O)c2ccccc2c1=O)Nc1cccc(S(=O)(=O)N2CCCCC2)c1,.,.,.,.,.
C[C@]1(Cn2ccnn2)[C@H](C(=O)O)N2C(=O)C[C@H]2S1(=O)=O,/,/,.,/,.
COc1ccc(NC(=O)Oc2ccccc2)cc1Cl,.,.,.,.,.
CC1CCN(C(=O)COC(=O)C2CCN(S(=O)(=O)c3c(Cl)cccc3Cl)CC2)CC1,.,.,?,.,.
